Laboratory results reported in article PMC5540273 (PLoS ONE, 2017).

Legend:
Conditions in all cases: concentration: 1 μM, replicates: in singlicate; n = 1
[1] = system: DAPK2
[2] = system: DAPK3
[3] = system: T1, DCAMKL1
T1 construct: gene DCLK1

[4] = system: T2, DCAMKL2
T2 construct: gene DCLK2

[5] = system: T3, DCAMKL3
T3 construct: gene DCLK3

[6] = system: DDR1
[7] = system: DDR2
[8] = system: T4, DLK
T4 construct: gene MAP3K12

[9] = system: T5, DMPK2
T5 construct: gene CDC42BPG

[10] = system: DMPK
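Also: KINOMEscan kinase panel screen.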

Row | Structure (SMILES) | %Inh [1] [%] | %Inh [2] [%] | %Inh [3] [%] | %Inh [4] [%] | %Inh [5] [%] | %Inh [6] [%] | %Inh [7] [%] | %Inh [8] [%] | %Inh [9] [%] | %Inh [10] [%]
1 | Cn1cncc1-c1ccc2ncnc(Nc3ccc(OCc4ccccc4)cc3)c2c1 [GW320571] | 0 | 56 | 0 | 0 | 31 | 18 | 4 | 35 | 0 | 9
2 | Cc1cc(NCC(c2ccccc2)c2ccccc2)nc(NCc2ccc(C(F)(F)F)cc2)n1 [GW497681] | 0 | 0 | 0 | 11 | 0 | 0 | 20 | 39 | 1 | 0
3 | CN(C)CCN(C)C(=O)c1cc(-c2ccncc2)c(-c2ccc(Cl)c(O)c2)o1.Cl.Cl [SB-710397] | 0 | 33 | 56 | 9 | 0 | 34 | 38 | 34 | 47 | 0
4 | COc1ccc(C2=C(Nc3cccc(C(=O)O)c3)C(=O)NC2=O)cc1 [SB-390765] | 5 | 0 | 32 | 0 | 0 | 0 | 19 | 0 | 12 | 4
5 | Cc1nnc(-c2ccc3occ(-c4ccc(S(C)=O)cc4)c3c2)[nH]1 (centres unmarked) | 5 | 10 | 0 | 0 | 0 | 0 | 5 | 0 | 6 | 0
6 | Cn1ccc2ncnc(Oc3cccc(C(=O)Nc4ccccc4)c3)c21 | 24 | 0 | 28 | 0 | 0 | 0 | 9 | 0 | 0 | 11
7 | Cc1ccccc1-n1cnc2c(N)ncnc21 [SKF-97510] | 10 | 12 | 0 | 0 | 0 | 11 | 0 | 0 | 0 | 0
8 | Nc1nc(-c2nccs2)c(-c2ccnc3ccccc23)s1 [GW693542] | 0 | 10 | 13 | 0 | 6 | 9 | 5 | 33 | 6 | 100
9 | Cc1cccc(-c2nc(-c3ccc(S(C)(=O)=O)cc3)sc2-c2ccnc(NCCc3ccccc3)c2)c1 | 15 | 0 | 5 | 0 | 8 | 98.1 | 79 | 0 | 10 | 16
10 | Cc1csc(-c2nc(Nc3ccncc3)c3ccccc3n2)n1 [GW869640] | 26 | 48 | 29 | 28 | 30 | 22 | 35 | 0 | 35 | 17
11 | NC(=O)c1nnc2ccccc2c1N | 10 | 6 | 9 | 30 | 0 | 0 | 11 | 18 | 0 | 0
12 | O=C(Nc1ccccc1)Nc1cccc(Oc2ccc3nccn3n2)c1 | 0 | 0 | 0 | 0 | 69 | 97.8 | 1 | 0 | 0 | 4
13 | COc1cccc(NC(=O)NC2CCN(c3ccnc(Nc4ccc(F)cc4)n3)C2)c1 (centres unmarked) [GSK1379721] | 0 | 2 | 11 | 2 | 0 | 17 | 38 | 0 | 13 | 0
14 | Fc1cc(Cl)ccc1Nc1ccnc2cc(-c3ccc(CN4CCCCC4)o3)ccc12 [GW560116] | 0 | 25 | 0 | 14 | 0 | 27 | 36 | 36 | 0 | 0
15 | CCn1c(-c2ccccn2)nc2cnccc21 [SB-736398] | 0 | 13 | 5 | 0 | 0 | 0 | 39 | 53 | 0 | 0
16 | Cl.c1ccc(-c2n[nH]cc2-c2ccnc(-c3ccc(CN4CCOCC4)cc3)c2)nc1 [GW776245] | 12 | 4 | 38 | 16 | 12 | 0 | 34 | 0 | 9 | 0
17 | CC1=C(C(=O)Nc2cc3cn[nH]c3cc2F)C(c2ccc(C(F)(F)F)cc2)CC(=O)N1 (centres unmarked) [GSK429286] | 0 | 24 | 4 | 7 | 39 | 3 | 0 | 0 | 0 | 0
18 | O=c1cc(N2CCOCC2)nc2n(Cc3cccc(Cl)c3Cl)ccn12 [GSK2286295] | 7 | 15 | 5 | 0 | 20 | 0 | 0 | 0 | 0 | 3

Row | Structure (SMILES) | %Inh [1] [%] | %Inh [2] [%] | %Inh [3] [%] | %Inh [4] [%] | %Inh [5] [%] | %Inh [6] [%] | %Inh [7] [%] | %Inh [8] [%] | %Inh [9] [%] | %Inh [10] [%]
19 | Cc1c(O)cccc1Nc1ccnc2ccc(C(F)(F)F)cc12.Cl [GW466413] | 0 | 0 | 0 | 0 | 0 | 16 | 24 | 43 | 0 | 0
20 | Cc1cccc(-c2nc(C)cc(Nc3ccncc3)n2)n1 [GSK257997] | 2 | 14 | 11 | 3 | 13 | 0 | 1 | 0 | 89 | 0
21 | Cc1ccc(-c2cc(-c3c[nH]nc3-c3ccccn3)ccn2)cc1 [GW684088] | 9 | 25 | 21 | 24 | 0 | 13 | 47 | 45 | 5 | 0
22 | Cn1ccc2ncnc(Oc3ccc(NC(=O)Nc4ccccc4)cc3)c21 | 0 | 0 | 23 | 0 | 0 | 63 | 74 | 0 | 0 | 0
23 | O=S(=O)(c1ccc(-c2ccnc3[nH]ccc23)cc1)N1CCCC1 [GSK846226] | 48 | 76 | 23 | 0 | 0 | 0 | 0 | 0 | 15 | 3
24 | Cl.O=C(Nc1cccc(-c2nn3ncccc3c2-c2ccnc(Nc3cccnc3)n2)c1)c1c(F)cccc1F [GSK312879] | 27 | 6 | 12 | 0 | 0 | 94.4 | 4 | 14 | 13 | 15
25 | O=C(Nc1ccc2c(c1)OCO2)NC1CCN(c2ccnc(Nc3ccc(F)cc3)n2)C1 (centres unmarked) [GSK1379724] | 0 | 0 | 0 | 7 | 32 | 0 | 52 | 24 | 9 | 0
26 | Cc1cccc(-c2nc(Nc3ccc4[nH]ncc4c3)c3ccccc3n2)n1 [GW857175] | 20 | 28 | 0 | 14 | 0 | 39 | 17 | 0 | 72 | 4
27 | Cc1c(Cn2ccn3c(=O)cc(N4CCOCC4)nc23)cccc1C(F)(F)F [GSK2289044] | 12 | 12 | 3 | 0 | 13 | 0 | 8 | 0 | 0 | 64
28 | COc1cc2ncn(-c3cc(OCC4CCCO4)c(C(N)=O)s3)c2cc1OC (centres unmarked) [GSK204607] | 0 | 2 | 18 | 0 | 0 | 0 | 21 | 33 | 0 | 0
29 | Cc1cccc(-c2nc(Nc3cccc(C(N)=O)c3)c3ccccc3n2)n1 [GW876019] | 0 | 17 | 36 | 0 | 29 | 29 | 8 | 0 | 0 | 0
30 | COC(=O)c1c(-c2ccccc2)c2cc(OC)ccc2c(=O)n1Cc1ccccc1 | 2 | 6 | 12 | 7 | 0 | 81 | 50 | 9 | 0 | 0
31 | CS(=O)(=O)c1ccc(-c2nc3n(c2-c2ccncc2)CCC3)cc1 [SKF-105942] | 0 | 22 | 21 | 13 | 20 | 0 | 7 | 0 | 0 | 0
32 | CC(C)(C)c1ccc(C(=O)Nc2cn3cc(Cl)ccc3n2)cc1 | 0 | 3 | 15 | 0 | 18 | 0 | 20 | 0 | 0 | 0
33 | Cn1ccc2ncnc(Oc3ccc(Nc4nc5ccccc5[nH]4)cc3)c21 | 0 | 3 | 0 | 0 | 0 | 0 | 16 | 0 | 0 | 0
34 | Cc1cc(-c2ccc3c(c2)CC[C@@H](N[C@@H](C)c2ccccc2)C3)cnc1N.Cl [GW412617] | 0 | 0 | 0 | 0 | 0 | 14 | 25 | 87 | 4 | 6
35 | COc1cccc(-c2cc(-c3c[nH]nc3-c3ccccn3)ccn2)c1 [GW680338] | 22 | 23 | 13 | 0 | 0 | 3 | 37 | 28 | 6 | 0
